Inconclusive results are not listed. The source made the active and inactive calls. Unless noted, calls come from the whole dose curve; as a rule, active = well fitted cell-killing curve with a large enough effect; inconclusive = small, poorly fitted or top-dose-only effect; inactive = flat fitted curve, though single readings scatter.
Assays:
[1] = Cell Viability - LYMP2-025 (AID 976); note: series mostly up to about 92 µM
Summary of the method: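 Acute cytotoxicity is scored as a concentration-dependent fall in intracellular ATP, measured by luciferase luminescence, in human lymphoblastoid LYMP2-025 cells exposed to compound for 24 hours at 37 C. AC50 values come from standard Hill fits.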

[2] = Cell Viability - LYMP2-006 (AID 978); note: series mostly up to about 92 µM; nearly all actives have a fitted effect of over 60% in size
Summary of the method: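 In this cytotoxicity screen, the human lymphoblastoid line grew in complete medium with test compounds for 24 hr at 37 C. Cellular ATP served as the viability signal.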

[3] = Cell Viability - LYMP2-007 (AID 979);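 note: cells exposed to compound for 24 h before reading; nearly all actives have a fitted effect of over 60% in size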
Summary of the method: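 Cells are seeded at 2500 per well and rested 5 hr. Compounds are then added over a concentration series for 24 hr at 37 C. CellTiter-Glo is added for 30 min at room temperature before luminescence reading.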

[4] = Cell Viability - LYMP2-008 (AID 980); note: nearly all actives have a fitted effect of over 60% in size
Summary of the method: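 Cells seeded at 2500/well and rested 5 hr at 37 C; compounds added over a concentration range and incubated 24 hr at 37 C; CellTiter-Glo added, 30 min at room temperature; luminescence read and AC50 fitted with Hill model.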

[5] = Cell Viability - LYMP2-010 (AID 981); note: nearly all actives have a fitted effect of over 55% in size
Summary of the method: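 Steps: seed 2500 LYMP2-010 cells per well; incubate 5 hr at 37 C; add compound; incubate 24 hr at 37 C; add CellTiter-Glo, wait 30 min at room temperature; read luminescence. Concentration-response fitted to Hill equation for AC50.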

[6] = Cell Viability - LYMP2-012 (AID 982);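 note: cellular ATP by luciferase luminescence where a drop means cytotoxicity; cells exposed to compound for one day before reading; nearly all actives have a fitted effect of over 55% in size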
[7] = Cell Viability - LYMP2-014 (AID 983); note: series mostly up to about 92 µM; nearly all actives have a fitted effect of over 50% in size
Summary of the method: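 Cells are plated at 2500/well and left 5 hr at 37 C. Compounds are added across a concentration range and incubated 24 hr at 37 C in complete medium. CellTiter-Glo is added, and luminescence is read after 30 min at room temperature.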

[8] = Cell Viability - LYMP2-016 (AID 984); note: nearly all actives have a fitted effect of over 55% in size
Summary of the method: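 Concentration-dependent ATP depletion measured in LYMP2-016 lymphoblastoid cells, 24 h, 37 C; luciferase-based luminescent detection; Hill-equation AC50.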

[9] = Cell Viability - LYMP2-018 (AID 985);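 note: compound exposure lasted 24 hr at 37 °C; nearly all actives have a fitted effect of over 50% in size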
Summary of the method: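 Seed 2500 lymphoblastoid cells per well, incubate 5 hr at 37 C, add compound and incubate 24 hr at 37 C, add CellTiter-Glo, wait 30 min at room temperature, then read luminescence.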

[10] = Cell Viability - LYMP2-020 (AID 986); note: series mostly up to about 92 µM; nearly all actives have a fitted effect of over 55% in size
Summary of the method: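 Seed 2500 cells per well and incubate 5 hr at 37 C. Add compounds at a concentration series and incubate 24 hr at 37 C. Add CellTiter-Glo, wait 30 min at RT, read luminescence, and fit a Hill curve for AC50.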

[11] = Cell Viability - LYMP2-022 (AID 987); note: nearly all actives have a fitted effect of over 55% in size
Summary of the method: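 Cells were seeded at 2500 per well, rested 5 hr at 37 C, and treated with titrated compounds for 24 hr at 37 C. Cellular ATP was then quantified by luciferase luminescence, and AC50 values were derived from Hill-modelled concentration-response curves.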

[12] = Cell Viability - LYMP2-024 (AID 988); note: nearly all actives have a fitted effect of over 60% in size
Summary of the method: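 qHTS cytotoxicity, human lymphoblastoid line, complete medium; 24 h cpd treatment, 37 C; CellTiter-Glo ATP luminescence readout; tetraoctylammonium bromide positive control; AC50 via Hill fit.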

[13] = Cell Viability - LYMP2-026 (AID 989); note: nearly all actives have a fitted effect of over 50% in size
Summary of the method: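 Cells are seeded at 2500 per well and held 5 hr at 37 C. Compounds are added in concentration series for 24 hr, then CellTiter-Glo reagent is applied and luminescence read.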

[14] = Cell Viability - LYMP1-002 - Assay at 24 hr (AID 993)
Summary of the method: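 Acute toxicity is measured as concentration-dependent loss of cellular ATP in a human lymphoblastoid line (Coriell LYMP1-002) after 24 h treatment in complete medium. ATP is quantified by luciferase luminescence and AC50 derived by Hill modelling.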

[15] = Cell Viability - LYMP1-002 - Assay at 40 hr (AID 994); note: nearly all actives have a fitted effect of over 60% in size
Summary of the method: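 Cells are plated at 2500 per well and rested 5 hr at 37 C. Compounds are added and incubated 40 hr at 37 C. CellTiter-Glo reagent is added for 30 min at room temperature before luminescence is read.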

[16] = qHTS Assay for Identification of Small Molecule Inducers of Hypoxia Response (AID 2120; active = well fitted curve in the direction sought with a large enough effect in the signal ratio, with a control signal flat, not every such curve was filed as active; the % refers to the signal ratio)
Summary of the method: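 Cell-based qHTS for reporter induction: hypoxia response element controlled beta-lactamase in ME-180 cells. Compounds incubated 17 h at 37 degrees C; activity from blue/green (460/530 nm) ratio, inducers ranked by AC50.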

[17] = target: Estrogen receptor (Homo sapiens) (UniProt P03372); assay: qHTS assay for small molecule antagonists of estrogen receptor alpha signaling (AID 588513; active = well fitted curve in the direction sought with a large enough effect in the signal ratio, with a control signal flat, not every such curve was filed as active; the % refers to the signal ratio)
Estrogen receptor (Homo sapiens), sequence (P03372 whole entry, looked up): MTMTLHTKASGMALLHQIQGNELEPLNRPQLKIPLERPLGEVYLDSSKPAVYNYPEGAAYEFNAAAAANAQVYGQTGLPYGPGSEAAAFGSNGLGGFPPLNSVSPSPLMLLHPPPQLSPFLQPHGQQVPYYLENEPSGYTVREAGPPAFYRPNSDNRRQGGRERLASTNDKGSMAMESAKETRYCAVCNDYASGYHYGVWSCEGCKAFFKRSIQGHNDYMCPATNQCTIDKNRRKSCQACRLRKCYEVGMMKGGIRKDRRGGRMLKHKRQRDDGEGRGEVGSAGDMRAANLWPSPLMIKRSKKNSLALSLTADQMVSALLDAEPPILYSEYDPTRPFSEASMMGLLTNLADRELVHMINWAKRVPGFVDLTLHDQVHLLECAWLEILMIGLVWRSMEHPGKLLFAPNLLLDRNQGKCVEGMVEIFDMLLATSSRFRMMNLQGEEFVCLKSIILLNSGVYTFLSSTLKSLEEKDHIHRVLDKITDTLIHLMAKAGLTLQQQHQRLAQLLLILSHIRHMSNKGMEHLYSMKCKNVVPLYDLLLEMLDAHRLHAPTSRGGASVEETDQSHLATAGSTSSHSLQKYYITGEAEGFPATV
Summary of the method: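 Antagonist-mode qHTS in ER-alpha-UAS-bla HEK 293 cells: compound titration, 0.5nM estradiol for 18 h, CCF4 fluorescence, Hill-derived IC50.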

[18] = target: Estrogen receptor (Homo sapiens) (UniProt P03372); assay: qHTS assay for small molecule agonists of estrogen receptor alpha signaling (AID 588514; calls by dose curve; note: nearly all actives have a fitted effect of over 70% in size)
Summary of the method: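 Efficacy is expressed against 20 nM 17-beta-estradiol (100%) and DMSO basal (0%); EC50 from Hill equation. Assay: beta-lactamase reporter in ER-alpha-UAS-bla HEK 293 cells, 18 h compound incubation, CCF4 detection.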

[19] = Cell Viability - LYMP2-002 (AID 977);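 note: series mostly up to about 92 µM; compound exposure lasted 24 h at 37 °C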
Summary of the method: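 In this qHTS viability screen, 2500 human lymphoblastoid cells per well receive compound for 24 hr at 37 C, and luciferase-based ATP luminescence gives the viability signal. Tetraoctylammonium bromide serves as positive control.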

Measured: Potency

Cc1ccccc1C=O
not listed: [19]
inactive: all other assays above

CN(C)CCCNCCCN
not listed: [5] | [6] | [13]
inactive: all other assays above

O=C(Cl)c1cccc([N+](=O)[O-])c1
not listed: [6]
inactive: all other assays above

OC(CCl)CCl
not listed: [9]
inactive: all other assays above

C=C(C)C(=O)OCC(C)C
not listed: [19]
inactive: all other assays above

CC(C)(C)c1ccc(OCC2CO2)cc1 (configuration not stated)
not listed: [19]
inactive: all other assays above

Nc1cccc(O)c1
not listed: [6]
inactive: all other assays above

CCC(C)(C)OC
not listed: [9]
inactive: all other assays above

CCCCC(C=O)CC (configuration not stated)
not listed: [6] | [9]
inactive: all other assays above

CO[Si](CCCNCCC[Si](OC)(OC)OC)(OC)OC
not listed: [6]
inactive: all other assays above

CC(C)=C1CCC(C)CC1=O (configuration not stated)
not listed: [19]
inactive: all other assays above

O=C(O)CNC(=O)c1ccc(CO)o1
not listed: [9]
inactive: all other assays above

Clc1cc(Cl)cc(Cl)c1
not listed: [9]
inactive: all other assays above

O=C(O)c1ccc(Cl)cc1Cl
not listed: [6]
inactive: all other assays above

CC(C)N(C)C
not listed: [19]
inactive: all other assays above

CCNS(=O)(=O)c1ccc(C)cc1
not listed: [2] | [9]
inactive: all other assays above

CCC(O)C(C)(C)C (configuration not stated)
not listed: [19]
inactive: all other assays above

From PubChem BioAssay (NCATS)
